Laboratory results from PubChem BioAssay AID651820 (National Center for Advancing Translational Sciences (NCATS), 2012).
Hit rate of the full screen: of about 340,000 compounds, about 12,000 (3.5%) were called active. Roughly 18% stayed inconclusive and do not appear here. Only a selection was taken, and actives are over-represented in it overall. Unmarked numbers belong to inactive results. Calls follow the shape of the dose curve; as a rule, active = well fitted inhibition curve with a large enough effect; inconclusive = small, poorly fitted or top-dose-only effect, or another doubt; inactive = no such curve, though single readings can be large or run the other way.
% is scaled to controls: 0 for no effect and ±100 for the full control effect.

Experiment: qHTS Assay for Inhibitors of Hepatitis C Virus (HCV)
Details: Huh7.5.1 HCVcc-Cre infection, luciferase reporter, 44 h; series mostly up to 41.8 µM; activity change, negative = inhibition: at the top concentration
Text: Hepatitis C virus (HCV) infects about 200 million people in the world. Many infected people progress to chronic liver disease including cirrhosis with a risk of developing liver cancer. To date, there is no effective vaccine for hepatitis C. Current therapy based on interferon is only effective in about half of the patients and is associated with significant adverse effects. The fraction of people with HCV who can complete a successful treatment is estimated to be no more than 10 percent. Recent development of direct-acting antivirals against HCV, such as protease and polymerase inhibitors, is promising but still requires combination with peginterferon and ribavirin for maximal efficacy. In addition, these agents are associated with high rate of resistance and many have significant side effects. Due to the lack of a culture system for infectious HCV, the search for new HCV drugs has been greatly hampered. […] High-throughput screening (HTS) with an infectious HCV system would cover the complete spectrum of potentially druggable targets in all stages of HCV lifecycle, and would have more biological relevance than other cell-based assays. Moreover, targeting several key processes in the viral life cycle may not only increase antiviral efficacy; more importantly, it may also reduce the capacity of the virus to develop resistance to the compound. The goal of this project is to identify novel HCV inhibitors as new therapies for hepatitis C, using a highly sensitive and specific assay platform which is based on a HCV infectious cell culture system established in the laboratory and adapted for high-throughput HCV drug screen. NIH Chemical Genomics Center [NCGC] NIH Molecular Libraries Probe Centers Network [MLPCN] MLPCN Grant: MH095511 Assay Submitter (PI): Jake Liang, NIDDK
The assay will start with plating 1,000 cells/well in 3 µL volume and culture for 4 h. Then 23 nL of compounds from the library collection will be added to each well, followed by adding 2.5 µL of HCVcc-Cre virus (~ 0.5 moi) and further cultured for 44 h before the luciferase assay. A volume of 4.5 µL luciferase substrates will be added to each well and the plates will be incubated at room temperature for 15 min. and then read for 15 sec. for the luciferase activity
In the case of `NC(=O)C1(N2CCCC2)CCN(Cc2ccccc2)CC1`, the “activity change, negative = inhibition” value is reported as 19.9%.
In the case of `Cc1ccccc1SCC(=O)OCC(=O)N1CC(=O)Nc2ccccc21`, the “activity change, negative = inhibition” value is reported as 7.25%.
For `COc1ccccc1CN(C)C(=O)c1cc2ccccc2o1`, the “activity change, negative = inhibition” value was 4.38%.
With `CCC(=O)c1cn(CCOc2ccccc2OC)c2ccccc12` the Potency was 8.91 µM (active).
For `Cc1cc(NC(=O)C(C)N2C(=O)c3ccccc3S2(=O)=O)no1` (configuration not stated), the “activity change, negative = inhibition” value was 2.31%.
For `C/C(=N\NC(=O)Cc1ccc(Cl)cc1)c1ccccn1`, the Potency was 7.08 µM (active).
With `CCOC(=O)Cn1c(SC)nc2sc3c(c2c1=O)CC(C)(C)OC3` the “activity change, negative = inhibition” value was -22%.
`O=C(Cc1ccc(NC(=O)C2CCCN(C(=O)CCc3ccccc3)C2)cc1)Nc1ccc(C(=O)N2CCOCC2)cc1` (configuration not stated) showed an activity change, negative = inhibition of -13.7% [at 8.37 µM].
With `Cc1cc(C)c(C)c(S(=O)(=O)N2CCN(C(=O)c3ccc4c(=O)n5c(nc4c3)CCC5)CC2)c1C` the “activity change, negative = inhibition” value was -7.77%.
For `CN(C)C(=O)CCc1ccc2c3c([nH]c2c1)[C@]1(C)[C@@H](C(=O)N2CCOCC2)C[C@H](CC(=O)NCCc2ccccn2)C(=O)N1CC3`, the “activity change, negative = inhibition” value was -17.8%.
In the case of `Cc1ccc(-n2ncc3c(=O)n(-c4ccc(C)c(C)c4)c(-c4ccco4)nc32)cc1`, the Potency is reported as 3.98 µM (active).
For `O=C(Nc1cc(-c2nn(CC(=O)N3CCCCC3)c(=O)c3ccccc23)ccc1N1CCOCC1)c1ccc(Cl)cc1`, the “activity change, negative = inhibition” value was -11.3%.
For `CC(=O)Nc1ccc(NC(=O)CS(=O)(=O)c2cn(CC(=O)N3CCCCC3)c3ccccc23)cc1`, the “activity change, negative = inhibition” value was 5.01%.
With `COc1ccccc1CNC(=O)COC(=O)c1sc(C)nc1C` the “activity change, negative = inhibition” value was 8.83%.
For `CSc1nc(-c2ccccc2)nc(C(Cl)Cl)n1`, the Potency was 3.98 µM (active).
In the case of `Cc1ccc(C)c(S(=O)(=O)N(C)c2ccc(OC(=O)C3CCN(C(=O)c4ccc(F)cc4)CC3)cc2)c1`, the “activity change, negative = inhibition” value is reported as 11.6%.
In the case of `CC(=O)c1ccc(S(=O)(=O)N2CCN(c3nc4c(C)c(C)ccc4cc3C#N)CC2)cc1`, the Potency is reported as 10 µM (active).
For `Cc1cccc(C)c1Nc1nnc(SCC(=O)Nc2sccc2C#N)s1`, the “activity change, negative = inhibition” value was -9.42%.
In the case of `COc1ccc(CNC(=O)COC(=O)c2ccc(C)c(S(=O)(=O)N3CCOCC3)c2)cc1OC`, the “activity change, negative = inhibition” value is reported as -3.02%.
In the case of `CCCCCCCCCCOC(=O)Cn1c(COc2ccc(C)cc2)[n+](C)c2ccccc21`, the Potency is reported as 31.6 µM (active).
In the case of `CC(C)COc1ccc(C(=O)OCC(=O)NCCC2=CCCCC2)cc1`, the “activity change, negative = inhibition” value is reported as 6.35%.
For `COc1ccc(Cl)cc1C=CC=NNC(=O)c1ccncc1`, the “activity change, negative = inhibition” value was -12.9%.
In the case of `CSc1nnc(NC(=O)c2nc(S(=O)(=O)Cc3ccc(C)cc3)ncc2Cl)s1`, the Potency is reported as 12.6 µM (active).
`O=C(NCCS(=O)(=O)N1CCN(c2ccccc2)CC1)c1ccco1` gave an activity change, negative = inhibition of 5.8% [at 8.37 µM].
Compound `O=C(NCc1ccccc1)c1cccc(NC(=O)C2CCCCC2)c1` has an activity change, negative = inhibition of -17.2% [at 8.37 µM].
With `Cc1nc(-c2ccc(F)cc2)c(CC(=O)N(C)CC(=O)Nc2c(C)cccc2C)s1` the “activity change, negative = inhibition” value was 5.17%.
For `COc1ccc(C(CNC(=O)c2ccc(NS(=O)(=O)c3ccc(F)c(C)c3)cc2)N(C)C)cc1` (configuration not stated), the “activity change, negative = inhibition” value was -7.07%.
Work on `C=CC(=O)Nc1ccc(Nc2ccnc(Nc3ccc(N4CCN(C)CC4)cc3)n2)cc1` yielded an activity change, negative = inhibition of 29.9% [at 8.37 µM].
With `O=[N+]([O-])c1ccc(N2CCSCC2)cc1O` the “activity change, negative = inhibition” value was 0.816%.
In the case of `COc1ccc(Cl)cc1NS(=O)(=O)c1cccc(C(=O)NC2CCC(O)CC2)c1` (configuration not stated), the “activity change, negative = inhibition” value is reported as 10%.
With `CCOC(=O)c1sc(=NC(=O)c2ccc(Br)cc2)n(C)c1C` the “activity change, negative = inhibition” value was 23.1%.
For `O=c1nc(NO)ccn1C1CCCO1` (configuration not stated), the “activity change, negative = inhibition” value was 12.9%.
Work on `COc1cc2c(-c3ccc4c(c3)OCO4)c(-c3ccsc3)oc(=O)c2cc1OC` yielded an activity change, negative = inhibition of -6.43% [at 8.37 µM].
With `Cc1cc2nc(-c3ccc(NC(=O)c4cccnc4)cc3)oc2cc1C` the “activity change, negative = inhibition” value was -25.6%.
In the case of `Cc1ccc(C(=O)N/C(=C/c2ccc(-c3cccc([N+](=O)[O-])c3)o2)C(=O)NCCCN(C)C)cc1`, the Potency is reported as 11.2 µM (active).
With `N=C(N)SCc1cccc2ccccc12` the Potency was 6.31 µM (active).
For `O=C1CC(c2ccccc2)C(c2ccccc2)=NN1` (configuration not stated), the “activity change, negative = inhibition” value was -4.55%.
For `CCOC(=O)C1(Cc2cccc(OC)c2)CCN(Cc2csc(C(C)=O)c2)CC1`, the Potency was 22.4 µM (active).
For `COc1ccc(/C=C2\SC(=S)N(CCCC(=O)NC3CCCC3)C2=O)cc1OC`, the “activity change, negative = inhibition” value was -0.548%.
In the case of `Oc1ccc(Br)cc1/C=N/Nc1ccccn1`, the Potency is reported as 3.55 µM (active).
In the case of `CC(=O)c1cc(CN2CCC(n3nccc3NC(=O)c3ccccc3Cl)CC2)cs1`, the “activity change, negative = inhibition” value is reported as 2.88%.
In the case of `Cc1ccc(-c2nc3c(cnn3-c3ccccc3)c(=O)o2)cc1`, the “activity change, negative = inhibition” value is reported as 18.5%.
In the case of `OC(Cn1c2ccccc2c2ccccc21)C[n+]1ccccc1` (configuration not stated), the “activity change, negative = inhibition” value is reported as -23.1%.
In the case of `CCN1CCN(CCCCOc2ccccc2F)CC1`, the “activity change, negative = inhibition” value is reported as -5.52%.
In the case of `CC1(C)NC(=O)N(CC(=O)N2CCN(S(=O)(=O)c3ccccc3F)CC2)C1=O`, the “activity change, negative = inhibition” value is reported as 18.4%.
For `O=C(c1ccc(S(=O)(=O)NCc2ccco2)cc1)N1CCN(c2ccccc2)CC1`, the “activity change, negative = inhibition” value was 1.43%.
In the case of `CCNC(=O)CSc1nc(-c2ccccc2)cs1`, the “activity change, negative = inhibition” value is reported as 9.62%.
With `O=C(CCCCCn1c(=S)[nH]c2cc3c(cc2c1=O)OCO3)N1CCN(c2ccc(F)cc2)CC1` the “activity change, negative = inhibition” value was -11.6%.
With `CCOC(=O)c1[nH]c2c(c1-c1ccccc1)C(=O)CC(c1ccc(Cl)cc1)C2` (configuration not stated) the “activity change, negative = inhibition” value was 11.8%.
With `O=C1N[C@@H](Cc2ccccc2)C(=O)N2[C@@H]3N(S(=O)(=O)c4ccc(F)cc4)c4ccccc4[C@]3(Br)C[C@@H]12` the “activity change, negative = inhibition” value was 2.9%.
For `COc1ccc(-c2nnc(SC(C)C(=O)NC3CC3)o2)cc1` (configuration not stated), the “activity change, negative = inhibition” value was 4.88%.
In the case of `CS(=O)(=O)c1sc2nc(-c3ccccc3)cc(-c3ccccc3)c2c1N`, the “activity change, negative = inhibition” value is reported as -20.9%.
With `CC(=O)Nc1ccc(-c2cn3cccnc3n2)cc1` the “activity change, negative = inhibition” value was 7.55%.
For `CC(NC(=O)c1ccccc1)C(=O)Nc1ccccc1` (configuration not stated), the “activity change, negative = inhibition” value was 22.1%.
With `Cc1sc2ncnc(N3CCC(C(=O)Nc4nc5ccc(Cl)cc5s4)CC3)c2c1C` the “activity change, negative = inhibition” value was 0.865%.
Compound `CN(c1ccccc1)S(=O)(=O)c1cccc(C(=O)NNC(=O)c2ccncc2)c1` has an activity change, negative = inhibition of -10.3% [at 8.37 µM].
With `COc1cc2ccccc2cc1C(=O)N(CCN(C)C)c1nc2c(F)cccc2s1` the Potency was 14.1 µM (active).
